The AC50 is the concentration giving half of the maximal activity seen.

Inconclusive results are not listed. More than one record can exist for a structure, and the calls need not agree. Calls of active or inactive are those of the source. The calls were made as follows, unless noted: active = hit-call score of the fitted dose curve at least 0.9, where 1 is the maximum; inconclusive = response in the unintended direction; inactive = score below 0.9.

Data on 15 compounds can be found in PubChem BioAssay (EPA / NIEHS).

Read-out in assay [1]: sulfotransferase (SULT2A), SULT2A1 (gene 6822)
Put plainly: CLD_SULT2A_48hr: CellzDirect (CLD) Gene Expression Assay for sulfotransferase (SULT2A) at 48 hours (AID 2283710).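 Also: hits raise SULT2A1 transcript above the 0.2% DMSO vehicle baseline.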 In outline:
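SULT2A1 transcript measured by qNPA chemiluminescence in human primary hepatocyte cultures after 48 h, with fresh dosing solutions on two consecutive days; gain-of-signal fitting against 0.2% DMSO vehicle; cytotoxicity annotated from phase-contrast morphology.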

The nature of assay [2]: STM_H9_OrnithineISnorm_perc: Stemina devTOX quickPredict H9 human embryonic stem cell (hESC)-based Assay for Ornithine (ORN) Metabolite Biomarker, Normalized (AID 2283712; active = hit-call score of the fitted dose curve at least 0.9, where 1 is the maximum; inactive = score below 0.9;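 also: ornithine released into spent medium during last day measured by mass spectrometry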). Summed up: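 Ornithine in spent medium from the last 24 h of a 72 h exposure, deproteinised and quantified by UPLC-HRMS against an isotope-labelled internal standard, expressed relative to 0.1% DMSO. Pluripotent H9 cells; compound refreshed every 24 h.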

Assay [3] can be described thus: CEETOX_H295R_MTT_cell_viability: Viability Assessment in the CeeTox HT-H295R MTT Assay (AID 2283718; active = hit-call score of the fitted dose curve at least 0.9, where 1 is the maximum; inactive = score below 0.9). Summed up:
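H295R cells prestimulated 48 h with 10 uM forskolin, then exposed 48 h to test chemical (0.1% DMSO final). Viability by MTT (0.5 mg/ml, 4 h, 37 C), absorbance 570/650 nm; percent change versus DMSO, bidirectional fit.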

Assay [4] can be described thus: Tanguay_ZF_120hpf_ActivityScore_legacy: (Legacy) Oregon State University Tanguay Lab 120 Hour Post-fertilization zebrafish Assay Score for Activity (AID 2283742).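 As to AC50: dechorionated Tropical 5D wild-type zebrafish embryos held singly per well; static exposure from 6 hpf until 120 hpf at 28 °C.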 In outline:
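In this whole-embryo screen, dechorionated zebrafish were exposed from 6 hpf until 120 hpf at 28C under a 0.64% DMSO vehicle. Developmental malformations and death were recorded by brightfield microscopy as binary endpoints.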

The nature of assay [5]: STM_H9_OrnCyssISnorm_ratio: Stemina devTOX quickPredict H9 human embryonic stem cell (hESC)-based Assay for Ornithine (ORN):Cystine (CYSS) Ratio (AID 2283714). Summed up: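 H9 hESC, 72h, q24h re-dose; last-day media → acetonitrile deproteinization → UPLC-HRMS. ORN:CYSS ratio from isotope-normalized EIC areas, vs 0.1% DMSO; MTX references on each plate.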
Assay [6] can be described thus: ArunA_Migration_hNP: ArunA Biomedical's Oris Neuroprogenitor (hNP) Cell Migration Assay (AID 2283754). Summed up: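 Readout is calcein-AM fluorescence (ex494/em517) of cells migrating into the detection zone, relative to DMSO. hNP1 cells (H9-derived) grown on Matrigel behind stoppers 16 h, then stoppers pulled and chemical applied 72 h; cytochalasin D as control.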

The nature of assay [7]: ArunA_Migration_hNC: ArunA Biomedical's Oris Neural Crest (hNC) Cell Migration Assay (AID 2283755). Here is the method: ArunA_Migration_hNC is a cell-based, single-readout assay that uses human H9-derived embryonic neural crest stem cells (hNC). Measurements were taken 72 hours after chemical dosing in a 96-well plate.ArunA_Migration_hNC is an assay component measured from the ArunA_Migration_hNC assay. It is designed to make measurements of cell migration, a form of distribution reporter, as detected with fluorescence intensity signals by HCS Fluorescent Imaging technology. Data from the assay component ArunA_Migration_hNC was analyzed at the endpoint, ArunA_Migration_hNC, in the positive analysis fitting direction relative to DMSO as the negative control and baseline of activity. Using a type of distribution reporter, loss-of-signal activity can be used to understand the cell migration. To generalize the intended target to other relatable targets, this assay endpoint is annotated to the neurodevelopment intended target family, where the subfamily is migration.
To assess the hNP and hNC migration and cell titer endpoints, 60,000 cells per well were plated onto Matrigel in basal growth medium with LIF and bFGF in a 96-well plate format. Plates were incubated for 16 h at 37C followed by a 72 h exposure to chemical in the test medium. For the migration endpoints, cells were seeded and incubated in presence of 'seeding stoppers' to prevent cell migration and growth into the detection zone. At the beginning of chemical exposure, stoppers were removed, and growth medium was replaced with test medium. In the case of the stopper control wells, stoppers remained in place following replacement of growth medium with test medium. Following 72 -h exposure to the test medium, cells were stained at 37C for 30-60 min with calcein-AM. Cell viability in the detection zone was quantitated using a Flexstation3 microplate reader (ex494 nm/em 517 nm). Corresponding cell titer endpoints were assessed for the hNP and hNC cells using the Promega CellTiter Aqueous One Solution Cell Proliferation Assay (Cat no. G3581; CellTiter 96). Finally, to gain insight into the mechanisms by which cells migrate into the detection zone, Ki-67 expression was quantified for 10 additional chemicals in the hNP and hNC systems. Additionally, cytochalasin D was used as a positive control to inhibit cell migration. Supplementing the AB2 Basal Medium: 1. Decontaminate the external surfaces of all supplement vials and the medium bottle with ethanol or isopropanol. 2. Aseptically open each supplement vial and add the amount indicated below to the basal medium with a pipette. To make 100 ml of complete medium: AB2 Neural Medium 96 mL, ANS Supplement 2 mL, bFGF (50 ug/mL) 40 uL, LIF (10 ug/mL) 100 uL, L-Glutamine (200 mM) 1 mL, Penicillin (5,000 U/mL)/ Streptomycin (5,000 ug/mL) 1 mL. 3. Supplemented medium should be stored at 2-8C, protected from light. The complete medium should be given a 2 week expiration date. Dispense the complete medium into aliquots to avoid repeated heating prior to each use.Plate Coating Protocol for hNP1 Neural Progenitor Expansion: To coat dishes perform the following steps: 1. Thaw BD Matrigel at 2-8C overnight. Matrix will gel rapidly at 22C to 35C. Keep Matrigel on ice and use pre-cooled pipettes, plates and tubes when preparing. Gelled Matrigel may be re-liquified if placed at 2-8C on ice for 24 to 48 hours. 2. Handle using aseptic technique in a laminar flow hood. 3. Once BD Matrigel Matrix is thawed, swirl vial to be sure that material is evenly dispersed. 4. […]

Assay [8] is described as follows: ArunA_CellTiter_hNP: Viability Assessment in the ArunA Biomedical's Oris Neural Crest (hNC) Cell Migration Assay (AID 2283753). The protocol: ArunA_CellTiter_hNP is a cell-based, single-readout assay that uses human H9-derived neuroprogenitor stem cells (hNP1).Measurements were taken 72 hours after chemical dosing in a 96-well plate.ArunA_CellTiter_hNP is an assay component measured from the ArunA_CellTiter_hNP assay. It is designed to make measurements of viability, a form of viability reporter, as detected with fluorescence intensity signals by HCS Fluorescent Imaging technology. Data from the assay component ArunA_CellTiter_hNP was analyzed at the endpoint, ArunA_CellTiter_hNP, in the positive analysis fitting direction relative to DMSO as the negative control and baseline of activity. Using a type of viability reporter, loss-of-signal activity can be used to understand the viability. To generalize the intended target to other relatable targets, this assay endpoint is annotated to the cell cycle intended target family, where the subfamily is cytotoxicity.
To assess the hNP and hNC migration and cell titer endpoints, 60,000 cells per well were plated onto Matrigel in basal growth medium with LIF and bFGF in a 96-well plate format. Plates were incubated for 16 h at 37C followed by a 72 h exposure to chemical in the test medium. For the migration endpoints, cells were seeded and incubated in presence of 'seeding stoppers' to prevent cell migration and growth into the detection zone. At the beginning of chemical exposure, stoppers were removed, and growth medium was replaced with test medium. In the case of the stopper control wells, stoppers remained in place following replacement of growth medium with test medium. […] Cell viability in the detection zone was quantitated using a Flexstation3 microplate reader (ex494 nm/em 517 nm). Corresponding cell titer endpoints were assessed for the hNP and hNC cells using the Promega CellTiter Aqueous One Solution Cell Proliferation Assay (Cat no. G3581; CellTiter 96). Finally, to gain insight into the mechanisms by which cells migrate into the detection zone, Ki-67 expression was quantified for 10 additional chemicals in the hNP and hNC systems. […]

The nature of assay [9]: ArunA_CellTiter_hNC: Viability Assessment in the ArunA Biomedical's Oris Neural Crest (hNC) Cell Migration Assay (AID 2283752). Summed up:
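After a 72 h chemical exposure, viability of hNC cells is read with CellTiter Aqueous One and fitted as signal loss relative to DMSO. Cells were seeded at 60,000/well on Matrigel and cultured 16 h at 37 C beforehand.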

Consider `CCNc1nc(Cl)nc(NC(C)(C)C#N)n1`, for which the outcome in [1], in assay [2], in [3] and in [4] was inactive.

Turning to `C=C(C)[C@H]1Cc2c(ccc3c2O[C@@H]2COc4cc(OC)c(OC)cc4[C@@H]2C3=O)O1`, in assay [1], the compound was called inactive. The results for the half-maximal activity concentration (AC50) in assay [2], in [5] and in assay [4] were 0.347 µM (active), 0.333 µM (active) and 0.193 µM (active), respectively.

`CSc1nc(NC(C)C)nc(NC(C)C)n1`: the outcome in assay [1], in assay [3] and in [4] was inactive. In addition, the concentration at half-maximal activity (AC50) in assay [2] was 0.22 µM (active); in assay [5] it was 0.237 µM (active).

Take `C[Si](Cn1cncn1)(c1ccc(F)cc1)c1ccc(F)cc1`: the compound was classed as inactive in assay [1], in assay [3], in [6] and in [7]. Further, the AC50 in [2] is 76.6 µM (active); in assay [5] it was 50.7 µM (active); in assay [4], 35.9 µM (active).

For the compound `Cc1nn(-c2cc(NS(C)(=O)=O)c(Cl)cc2Cl)c(=O)n1C(F)F`, the result in assay [1] and in [4] was inactive. Further, the AC50 in assay [2] is 0.114 µM (active).

`CN(C)[C@@H]1C(=O)C(C(N)=O)=C(O)[C@@]2(O)C(=O)C3=C(O)c4c(O)cccc4[C@@](C)(O)[C@H]3[C@H](O)[C@@H]12`: the compound was classed as inactive in assay [1], in [2], in assay [5], in assay [3] and in [4]. In addition, the AC50 in assay [2] was 50 µM (active); in [8], 4.16 µM (active); in assay [6], 50 µM (active); in assay [7], 50 µM (active).

For `CCCCSP(=O)(SCCCC)SCCCC`, the AC50 in assay [1] is 33.4 µM (active). Moreover, the compound was classed as inactive in [4].

As to `CC(Oc1cccc(Cl)c1)C(=O)O` (stereo not drawn), the compound was classed as inactive in [4].

With `CNC(=O)Oc1cccc2c1OC(C)(C)O2`, the compound was classed as inactive in [3] and in assay [4].

With `CC1=NNC(=O)N(/N=C/c2cccnc2)C1`, the outcome in assay [2], in assay [4], in assay [9], in [6] and in assay [7] was inactive.

Turning to `COc1cc(OC)nc(Sc2cccc(Cl)c2C(=O)O)n1`, the result in [1] and in assay [4] was inactive.

As to `O=C(O)c1cc(Oc2ccc(C(F)(F)F)cc2Cl)ccc1[N+](=O)[O-]`, the outcome in assay [1], in assay [3] and in assay [4] was inactive.

Regarding `CNC(=O)ON=C(SC)C(=O)N(C)C`, the compound was called inactive in [3] and in assay [4].

`CCC(CC)Nc1c([N+](=O)[O-])cc(C)c(C)c1[N+](=O)[O-]`: the compound was called inactive in [1] and in assay [4].

For the compound `CCc1cnc(C2=NC(C)(C(C)C)C(=O)N2)c(C(=O)O)c1` (stereo not drawn), the compound was classed as inactive in [1] and in assay [4].
